Measurements: PubChem BioAssay (NCI)
This is part of a sample that, as a whole, favours compounds with a hit. Of some 79,000 tested, about 15% had one in any assay. The source made the active and inactive calls. Cut-off read from the data, not from the text of the source: active = growth inhibition above about 70%; inactive = the rest.

Assays:
[1] = NCI Yeast Anticancer Drug Screen. Data for the rad52 strain (AID 147);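 note: 0% = growth of vehicle-treated control cultures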; conditions: S. cerevisiae rad52 mutant growth inhibition, hits give high values
Procedure, shortened: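 Growth of repair-deficient yeast cells was compared between compound-treated and vehicle-treated cultures to give percent inhibition.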

[2] = NCI Yeast Anticancer Drug Screen. Data for the wt1 strain (AID 149);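 note: 0% = growth of vehicle-treated wt1 cultures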; conditions: S. cerevisiae wt1 strain (SPY 50644) growth inhibition, hits give high values
Procedure, shortened: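 Compounds are added to wt1 yeast cultures. Growth is then measured. Inhibition is expressed relative to vehicle-treated controls.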

[3] = NCI Yeast Anticancer Drug Screen. Data for the rad50EPP+ strain (AID 151);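 note: 0% = growth of vehicle-treated control cultures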; conditions: S. cerevisiae rad50 mutant strain, hits give high values
Procedure, shortened: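 Measured: growth inhibition of rad50EPP+ yeast. Reference: vehicle-treated controls. Screen uses strains with defined genetic alterations in DNA damage repair or cell cycle control.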

[4] = NCI Yeast Anticancer Drug Screen. Data for the mgt1 strain (AID 153); conditions: S. cerevisiae mgt1 mutant growth inhibition, hits give high values
Procedure, shortened: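 Compounds were applied to mgt1 mutant yeast, and growth was then compared against vehicle-treated control cultures to give percent inhibition.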

[5] = NCI Yeast Anticancer Drug Screen. Data for the rad50 strain (AID 155);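 note: 0% = growth of vehicle-only cultures of the same strain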; conditions: S. cerevisiae rad50 strain growth inhibition, hits give high values
Procedure, shortened: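 Inhibition values express reduced yeast growth in compound-treated cultures relative to vehicle-treated controls.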

[6] = NCI Yeast Anticancer Drug Screen. Data for the mec2-1 strain (AID 157); conditions: S. cerevisiae mec2-1 strain, hits give high values
Procedure, shortened: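 Compounds were applied to mec2-1 yeast cells. Their growth was then compared with that of vehicle-treated cultures to give growth inhibition.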

[7] = NCI Yeast Anticancer Drug Screen. Data for the rad14 strain (AID 159);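 note: 0% = growth of vehicle-treated control cultures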; conditions: S. cerevisiae rad14 strain growth inhibition, hits give high values
Procedure, shortened: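 A mutant yeast strain defective in DNA damage repair is treated with compound; inhibition of its growth is scored against untreated, vehicle-exposed cultures.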

[8] = NCI Yeast Anticancer Drug Screen. Data for the sgs1 mgt1 strain (AID 161);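 note: 0% = growth of cultures given vehicle only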; conditions: S. cerevisiae sgs1 mgt1 strain, hits give high values
Procedure, shortened: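 Yeast cells carrying a defined DNA-repair defect were exposed to test compounds. Growth inhibition was measured relative to vehicle-treated controls.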

[9] = NCI Yeast Anticancer Drug Screen. Data for the CLN2oe strain (AID 163);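 note: 0% = growth of vehicle-only control cultures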; conditions: S. cerevisiae CLN2oe strain, hits give high values
Procedure, shortened: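 Cells of an engineered yeast line with disturbed cell-cycle regulation are treated with compound. Inhibition of growth is then calculated relative to the vehicle-treated reference.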

[10] = NCI Yeast Anticancer Drug Screen. Data for the cln2 rad14 strain (AID 165);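 note: 0% = growth equal to vehicle treated cultures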; conditions: S. cerevisiae cln2 rad14 strain, hits give high values
Procedure, shortened: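 Strain: cln2 rad14 yeast, altered in cell cycle control and DNA damage repair. Read-out: growth inhibition vs vehicle.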

[11] = NCI Yeast Anticancer Drug Screen. Data for the bub3 strain (AID 167); conditions: S. cerevisiae bub3 mutant strain, hits give high values
Procedure, shortened: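 Steps: expose the mutant yeast strain to compound; grow alongside vehicle-treated cultures; measure growth; express inhibition against the vehicle cultures.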

[12] = NCI Yeast Anticancer Drug Screen. Data for the wt2 strain (AID 169);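 note: 0% = growth of vehicle-treated yeast cultures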; conditions: S. cerevisiae wt2 strain growth inhibition, hits give high values
Procedure, shortened: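 Growth of compound-treated yeast is measured and expressed as inhibition relative to vehicle-only controls.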

[13] = NCI Yeast Anticancer Drug Screen. Data for the mlh1 strain (AID 171);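 note: 0% = growth of vehicle-treated control cultures of the same strain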; conditions: S. cerevisiae mlh1 strain growth inhibition, hits give high values
Procedure, shortened: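 Test agents were incubated with yeast bearing a defined DNA damage repair or cell cycle control alteration; values are growth inhibition normalised to vehicle-treated cultures.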

[14] = NCI Yeast Anticancer Drug Screen. Data for the sgs1 strain (AID 173);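 note: 0% = growth of vehicle-only control cultures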; conditions: S. cerevisiae sgs1 mutant, hits give high values
Procedure, shortened: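 Strain with an altered DNA repair or cell cycle pathway exposed to compound. Growth then measured. Value = inhibition versus vehicle control.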

[15] = NCI Yeast Anticancer Drug Screen. Data for the mlh1 rad18 strain (AID 175); conditions: S. cerevisiae mlh1 rad18 strain growth inhibition, hits give high values
Procedure, shortened: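 A repair-deficient yeast strain is exposed to test compound, and growth is scored relative to vehicle-treated controls.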

[16] = NCI Yeast Anticancer Drug Screen. Data for the rad18 strain (AID 177); conditions: S. cerevisiae rad18 mutant growth inhibition, hits give high values
Procedure, shortened: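 DNA-repair-defective yeast; compound treatment; growth inhibition scored against vehicle.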

[17] = at 5.0 µM (retest, dose inferred, filed as 0.5)
[18] = at 50.0 µM (retest, dose inferred, filed as 5.0)

Measured: growth inhibition

S=C(NCc1ccccn1)N/N=C/c1ccccn1
active: [1]; at 1.2 µM 98% | [1]; at 3.7 µM 99% | [1]; at 11.0 µM 99% | [1]; at 33.0 µM 99% | [1]; at 100.0 µM 98% | [2]; at 1.2 µM 98% | [2]; at 3.7 µM 98% | [2]; at 11.0 µM 99% | [2]; at 33.0 µM 99% | [2]; at 100.0 µM 99% | [3]; at 11.0 µM 87% | [3]; at 33.0 µM 93% | [3]; at 100.0 µM 96% | [4]; at 1.2 µM 97% | [4]; at 3.7 µM 98% | [4]; at 11.0 µM 99% | [4]; at 33.0 µM 99% | [4]; at 100.0 µM 99% | [5]; at 1.2 µM 97% | [5]; at 3.7 µM 98% | [5]; at 11.0 µM 98% | [5]; at 33.0 µM 98% | [5]; [18] 99% | [5]; at 50.0 µM 75.5% | [5]; at 100.0 µM 98% | [6]; at 1.2 µM 97% | [6]; at 3.7 µM 98% | [6]; at 11.0 µM 99% | [6]; at 33.0 µM 99% | [6]; [18] 99% | [6]; at 50.0 µM 84.2% | [6]; at 100.0 µM 99% | [7]; at 1.2 µM 98% | [7]; at 3.7 µM 99% | [7]; at 11.0 µM 99% | [7]; at 33.0 µM 99% | [7]; at 100.0 µM 99% | [8]; [18] 99% | [8]; at 50.0 µM 90.1% | [9]; at 1.2 µM 97% | [9]; at 3.7 µM 99% | [9]; at 11.0 µM 99% | [9]; at 33.0 µM 99% | [9]; at 100.0 µM 99% | [10]; [18] 99% | [10]; at 50.0 µM 89.7% | [11]; at 1.2 µM 94% | [11]; at 3.7 µM 98% | [11]; at 11.0 µM 99% | [11]; at 33.0 µM 99% | [11]; [18] 99% | [11]; at 50.0 µM 90.1% | [11]; at 100.0 µM 98% | [12]; at 1.2 µM 97% | [12]; at 3.7 µM 98% | [12]; at 11.0 µM 98% | [12]; at 33.0 µM 99% | [12]; at 100.0 µM 99% | [13]; at 1.2 µM 96% | [13]; at 3.7 µM 98% | [13]; at 11.0 µM 98% | [13]; at 33.0 µM 97% | [13]; at 100.0 µM 98% | [14]; at 1.2 µM 99% | [14]; at 3.7 µM 98% | [14]; at 11.0 µM 98% | [14]; at 33.0 µM 99% | [14]; at 100.0 µM 99% | [15]; [18] 99% | [15]; at 50.0 µM 90.7% | [16]; at 1.2 µM 98% | [16]; at 3.7 µM 98% | [16]; at 11.0 µM 98% | [16]; at 33.0 µM 98% | [16]; at 100.0 µM 99%
inactive: [3]; at 1.2 µM 34% | [3]; at 3.7 µM 63% | [5]; [17] 40% | [6]; [17] 33% | [8]; [17] 69% | [10]; [17] -1% | [11]; [17] -10% | [15]; [17] 5%

CCCCCCNCCCNc1c2ccccc2nc2cccc([N+](=O)[O-])c12
active: [1]; at 3.7 µM 80% | [1]; at 11.0 µM 92% | [1]; at 33.0 µM 95% | [1]; at 100.0 µM 95% | [2]; at 100.0 µM 92% | [3]; at 100.0 µM 94% | [4]; at 33.0 µM 78% | [4]; at 100.0 µM 94% | [5]; at 11.0 µM 90% | [5]; at 33.0 µM 94% | [5]; [18] 98% | [5]; at 50.0 µM 83.3% | [5]; at 100.0 µM 96% | [6]; at 11.0 µM 94% | [6]; at 33.0 µM 97% | [6]; [18] 99% | [6]; at 50.0 µM 88.1% | [6]; at 100.0 µM 97% | [7]; at 3.7 µM 86% | [7]; at 11.0 µM 98% | [7]; at 33.0 µM 98% | [7]; at 100.0 µM 97% | [8]; [17] 84% | [8]; [18] 97% | [8]; at 50.0 µM 74.3% | [9]; at 100.0 µM 93% | [10]; [17] 80% | [10]; [18] 99% | [10]; at 50.0 µM 85.4% | [11]; [18] 98% | [11]; at 100.0 µM 98% | [12]; at 100.0 µM 96% | [13]; at 33.0 µM 89% | [13]; at 100.0 µM 94% | [14]; at 3.7 µM 80% | [14]; at 11.0 µM 90% | [14]; at 33.0 µM 93% | [14]; at 100.0 µM 95% | [15]; [17] 76% | [15]; [18] 98% | [15]; at 50.0 µM 78.5% | [16]; at 1.2 µM 93% | [16]; at 3.7 µM 95% | [16]; at 11.0 µM 96% | [16]; at 33.0 µM 96% | [16]; at 100.0 µM 95%
inactive: [1]; at 1.2 µM 43% | [2]; at 1.2 µM -2% | [2]; at 3.7 µM 0% | [2]; at 11.0 µM 8% | [2]; at 33.0 µM 59% | [3]; at 1.2 µM -1% | [3]; at 3.7 µM 5% | [3]; at 11.0 µM 26% | [3]; at 33.0 µM 67% | [4]; at 1.2 µM -4% | [4]; at 3.7 µM -4% | [4]; at 11.0 µM 11% | [5]; at 1.2 µM 24% | [5]; at 3.7 µM 64% | [5]; [17] 69% | [6]; at 1.2 µM 4% | [6]; at 3.7 µM 40% | [6]; [17] 15% | [7]; at 1.2 µM 23% | [9]; at 1.2 µM -6% | [9]; at 3.7 µM -6% | [9]; at 11.0 µM -5% | [9]; at 33.0 µM 29% | [11]; at 1.2 µM -10% | [11]; at 3.7 µM -16% | [11]; [17] -42% | [11]; at 11.0 µM -12% | [11]; at 33.0 µM 15% | [11]; at 50.0 µM 43.9% | [12]; at 1.2 µM -1% | [12]; at 3.7 µM 0% | [12]; at 11.0 µM 5% | [12]; at 33.0 µM 31% | [13]; at 1.2 µM 2% | [13]; at 3.7 µM 9% | [13]; at 11.0 µM 35% | [14]; at 1.2 µM 62%
